# Laboratory results from publication PMC4336329 (PLoS ONE, 2015).
# Hit rate of the full screen: of about 310,000 compounds, about 14,000 (4.5%) showed an effect of 50% or more. The effect is printed as a negative number. The sample holds strong results, similar compounds and a random draw of the others, so the mix is not that of the screen.
# Target: human ether-à-go-go-related gene (hERG) potassium channel (human, UniProt Q12809)
# Test: primary screen, population patch clamp on CHO cells stably expressing hERG; higher = less effect of the substance
# 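Further: peak tail current of the secondary pulse compared with the same well before compound.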
# human ether-à-go-go-related gene (hERG) potassium channel, sequence (Q12809 whole entry, looked up): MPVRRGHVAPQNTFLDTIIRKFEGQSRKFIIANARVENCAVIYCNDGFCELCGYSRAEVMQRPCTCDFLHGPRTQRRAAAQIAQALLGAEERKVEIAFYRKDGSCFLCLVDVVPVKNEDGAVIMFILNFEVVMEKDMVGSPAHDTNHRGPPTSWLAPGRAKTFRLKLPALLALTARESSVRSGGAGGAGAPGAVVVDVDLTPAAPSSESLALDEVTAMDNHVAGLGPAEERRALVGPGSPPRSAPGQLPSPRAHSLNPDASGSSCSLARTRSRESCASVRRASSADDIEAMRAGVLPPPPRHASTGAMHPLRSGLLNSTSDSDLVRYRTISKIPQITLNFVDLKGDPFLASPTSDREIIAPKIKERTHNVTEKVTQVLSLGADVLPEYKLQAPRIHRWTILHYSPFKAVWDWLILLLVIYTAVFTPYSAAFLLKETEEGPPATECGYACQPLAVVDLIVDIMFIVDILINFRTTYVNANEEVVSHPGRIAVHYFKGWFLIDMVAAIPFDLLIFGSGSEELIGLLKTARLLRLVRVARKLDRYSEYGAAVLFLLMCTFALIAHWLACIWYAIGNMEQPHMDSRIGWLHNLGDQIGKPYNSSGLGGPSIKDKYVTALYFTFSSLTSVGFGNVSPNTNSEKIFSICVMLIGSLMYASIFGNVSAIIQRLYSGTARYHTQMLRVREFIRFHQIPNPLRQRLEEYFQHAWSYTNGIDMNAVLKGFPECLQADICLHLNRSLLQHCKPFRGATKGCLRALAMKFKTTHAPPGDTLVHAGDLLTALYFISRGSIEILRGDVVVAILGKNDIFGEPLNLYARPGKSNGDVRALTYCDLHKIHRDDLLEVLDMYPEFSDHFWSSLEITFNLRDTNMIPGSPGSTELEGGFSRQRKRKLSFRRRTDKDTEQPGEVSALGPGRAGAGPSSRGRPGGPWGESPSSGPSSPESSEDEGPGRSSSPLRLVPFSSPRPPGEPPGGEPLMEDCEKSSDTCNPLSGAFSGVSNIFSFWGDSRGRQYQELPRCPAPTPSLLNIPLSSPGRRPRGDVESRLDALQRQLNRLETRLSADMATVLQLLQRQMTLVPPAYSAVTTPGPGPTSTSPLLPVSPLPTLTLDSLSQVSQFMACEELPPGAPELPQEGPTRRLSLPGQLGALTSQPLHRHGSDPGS
row,Compound,"hERG current change (%, negative = inhibition) at 10uM"
1,COc1ccccc1OCCOCCOc1c(C)cc(C)cc1Br,8.26%
2,COc1ccccc1CC(=O)N1CCN(c2cccc(C(F)(F)F)c2)CC1,-9.71%
3,CCCN1CCC(=O)N([C@H](CSc2ccc(Br)cc2)Cc2ccccc2)CC1,-71.2%
4,CN1CCN(/C=C2\SC(=S)NC2=O)CC1,11.6%
5,O=C(c1ccc([N+](=O)[O-])s1)N1CCN(c2cccc(Cl)c2)CC1,-66.1%
6,COCC(O)CSc1c([N+](=O)[O-])nc(C)n1Cc1ccc(OC)c([N+](=O)[O-])c1 (centres unmarked),-2.82%
7,CCOC(=O)c1[nH]c(C)c(C(=O)N(C)C)c1C,4.87%
8,CC(=O)Nc1ccc(S(=O)(=O)N2CCC(C(=O)N[C@@H](C)C(=O)NC3CCCC3)CC2)cc1,35.3%
9,O=C(c1ccc(COc2ccc(Cl)cc2Cl)o1)N1CCCC1,-43.1%
10,O=C(CCC1CCCN(C(=O)c2ccc3c(c2)OCO3)C1)NCc1ccc(F)c(F)c1 (centres unmarked),-8.73%
11,CCOc1ccc(OCC)c(NC(=O)C2CCN(S(=O)(=O)c3cccnc3)CC2)c1,-29.9%
12,CCc1ccc(N2CC(C(=O)OCC(=O)Nc3ccc(C(C)=O)cc3)CC2=O)cc1 (centres unmarked),-19.1%
13,Cc1ccccc1-c1nnc(-c2ccccc2)o1,-6.58%
14,O=C(NC(Cc1c[nH]c2ccccc12)C(=O)O)c1ccccc1 (centres unmarked),1.22%
15,Cc1nn(C)c(C(=O)N/N=C/c2ccccn2)c1[N+](=O)[O-],21.3%
16,Cc1ccc(Nc2cc(C)c3ccc(O)cc3n2)cc1C.Cl,-58.5%
17,NC(=O)c1ccsc1NC(=O)CS(=O)(=O)c1ccccc1,-8.27%
18,Cc1ccc(C2(c3ccccc3)NC(=O)N(CC(=O)NC3CCS(=O)(=O)C3)C2=O)cc1C (centres unmarked),-9.17%
19,CC(=O)c1ccc(OC(=O)C2CC(=O)N(c3cccc(C)c3)C2)cc1 (centres unmarked),-1.85%
20,CCCCN(CC)CCCNC(=O)c1cc2c(-c3ccc(OC)c(OC)c3)nn(C)c2s1,-7.25%
21,CN1CCC(OC(=O)c2ccccc2Cl)CC1.Cl,0.522%
22,CCOC(=O)CNS(=O)(=O)CCN1C(=O)c2ccccc2C1=O,1.65%

row,Compound,"hERG current change (%, negative = inhibition) at 10uM"
1,COC(=O)C1=C(c2ccc(OC)c(OC)c2)C[C@@H]2CC[C@H]1N2C(=O)NCC1CC1,15.1%
2,COC(=O)c1c(NC(=O)c2nc3nc(C)cc(C(F)F)n3n2)sc2c1CCC2,5.97%
3,CCN1CCN(c2cc3c(nn2)Oc2ccccc2N3C)CC1,-41.1%
4,COc1ccccc1C(=O)N/C(N)=N/c1nc2ccccc2o1,1.36%
5,O=C(Nc1ccc(N2CCOCC2)cc1N1CCOCC1)c1ccc([N+](=O)[O-])cc1,2.51%
6,O=C(NC(NC1CCS(=O)(=O)C1)C(=O)c1ccccc1)c1ccc(Cl)cc1 (centres unmarked),-51.6%
7,Cc1cc(-n2c(SCc3ccccc3F)nc3n[nH]c(C)c3c2=N)ccc1Cl,15.8%
8,COc1cc(CN(C)CCc2ccccc2)ccc1OCc1ccccc1,-72%
9,COc1ccc(CN2CCC(Cc3ccccc3)CC2)c(C)c1C,-23%
10,Br.CC(C)(C)c1ccc(OCC(=O)NN2Cc3ccccc3C2=N)cc1,-65.5%
11,Cn1cccc1-c1nc2ccc(NC(=O)c3ccccc3)cc2[nH]1,-39.3%
12,COc1ccc(S(=O)(=O)N2CCOC2CNC(=O)C(=O)NCc2ccncc2)cc1 (centres unmarked),3.26%
13,CC(=O)Nc1sc(-c2ccccc2)nc1-c1ccccc1,14%
14,Cc1c(OCC(=O)NCCN2CCOCC2)ccc2c1oc(=O)c1ccccc12,-59.6%
15,COc1ccc(C(=O)NCC(=O)OCC(=O)NC(=O)c2ccc(C(C)(C)C)cc2)cc1OC,-23.7%
16,Cc1nc(N2CCN(c3ccccn3)CC2)c2c(C)c(C(=O)Nc3ccccc3F)sc2n1,-55.3%
17,Cc1cc(C)c(C(=O)CSc2n[nH]c(=O)n2C2CC2)cc1C,-9.54%
18,N#CCCn1cc(C(=O)Nc2ccc(C(=O)O)cc2)c(-c2ccc([N+](=O)[O-])cc2)n1,23.2%
19,O=C(CCn1c(=O)oc2ccccc21)N1CCN(c2ccc(F)cc2)CC1,-58%
20,COc1ccc(-c2ccc(SCC(=O)N3c4ccccc4CC3C)nn2)cc1OC (centres unmarked),-4.75%
21,O=C(Nc1ccnn1C1CCN(Cc2cc(Cl)ccc2O)CC1)c1cccnc1,-9.31%
22,CC(C)c1ccc(CN(C(=O)c2cc3ccccc3oc2=O)C2CCS(=O)(=O)C2)cc1 (centres unmarked),-62%

row,Compound,"hERG current change (%, negative = inhibition) at 10uM"
1,CCCc1cc(=O)n2nc(N3CCC(C(=O)NCc4ccc(C)o4)CC3)sc2n1,-61.6%
2,Cc1ccccc1Cn1c(CN2CCN(C(=O)c3ccco3)CC2)nc2c1c(=O)n(C)c(=O)n2C,-45%
3,CCN(CC)C(=O)c1ccc(NC(=O)c2cccc(C(F)(F)F)c2)cc1,4.47%
4,CC(NC(=O)c1cnc2n(c1=O)CCS2)c1ccccc1 (centres unmarked),3.42%
5,CC(=O)Nc1ccc(NC(=O)CSc2ccc3nnc(-c4ccccn4)n3n2)cc1,17.7%
6,Cc1ccc(OCc2n[nH]c(=S)n2C2CCCCC2)cc1,21%
7,Cc1csc(C(C#N)C(=O)c2cc3ccccc3o2)n1 (centres unmarked),-7.89%
8,CSc1ccccc1OCc1cc(C(=O)N(C)C(C)c2nc(C)cs2)no1 (centres unmarked),-63.6%
9,Cc1c(C(=O)N(C)Cc2ccc(OC(F)F)cc2)oc2ccccc12,-69.9%
10,Cc1cc2nc3c(nc2cc1C)CCCC3,15.9%
11,Cc1ccc(/C=N/NC(=O)CSc2nc3ccccc3n2Cc2ccccc2)o1,-33.9%
12,CC(=O)N1CCOc2cc(S(=O)(=O)NCc3ccc(F)cc3)c(C)cc21,-16.6%
13,O=C(NCC1CCCO1)C(c1ccncc1)N(Cc1ccc(F)cc1)C(=O)CN1C(=O)c2ccccc2S1(=O)=O (centres unmarked),-58.3%
14,COc1ccc(CC2(CO)CCN(Cc3cnc(-c4ccccc4C)nc3)CC2)cc1,-20.6%
15,Cn1c(=O)[nH]c(=O)c2c1nc(N1CCCCC1)n2CCSc1nc2ccccc2o1,11.1%
16,COCCN1C(=O)N[C@@H](c2ccccc2)[C@@H](C(=O)OC)[C@H]1C,2.28%
17,O=C1CC2(CCN(C(=O)c3ccccc3Br)CC2)Oc2ccccc21,-76.9%
18,COc1ccc(OC)c2nc(-c3cccnc3)ccc12,10.2%
19,NC(=O)CSc1nccn1Cc1ccccc1,7.57%
20,O=C(CCS(=O)(=O)Cc1ccccc1)N1CCN(c2ccccc2)CC1,-7.79%
21,COc1ccc(NC(=O)C2CCCN(S(=O)(=O)c3ccc4c(c3)CCCN4C(C)=O)C2)cc1 (centres unmarked),9.31%
22,CCOC(=O)N1CCN(C(=O)Cn2nc(C)n3nc(-c4ccc(OC)cc4)cc3c2=O)CC1,13.4%

row,Compound,"hERG current change (%, negative = inhibition) at 10uM"
1,COC(=O)c1ccccc1NC(=O)COc1ccc(S(=O)(=O)N2CCCC2)cc1C,8.37%
2,O=C(c1ccc(Cl)c(S(=O)(=O)Nc2ccc(F)cc2)c1)N1CCN(c2ccccn2)CC1,-33.9%
3,CCCCC1CCCOC(C(=O)NCCNCCO)(C(F)(F)F)C1 (centres unmarked),6.03%
4,COc1cc(C(=O)Nc2nccs2)cc(OC)c1OC,3.55%
5,CCc1ccc(OCC(=O)NNC(=O)c2cnccn2)c(Br)c1,-5.95%
6,O=C(CCS(=O)(=O)c1ccccc1)Nc1ccc(Cl)cn1,-3.42%
7,COc1ccc(CNC(=O)C/C(C)=N/NC(=O)Cc2ccc(OC)cc2)cc1,3.39%
8,Cn1ncc(Oc2ccc([N+](=O)[O-])cc2)c(Cl)c1=O,-71.2%
9,Cc1ccc(C(=O)c2coc3ccc(O)c(CN(C)C)c23)cc1.Cl,-54.7%
10,O=C(O)C1Cc2ccccc2-c2ccccc2C1,20.1%
11,CC(=O)Nc1cccc(C(=O)Nc2ccccc2C(=O)O)c1,7.39%
12,CN1CCN(c2ccc(S(=O)(=O)N3CCOCC3)cc2NC(=O)COc2ccc(F)cc2Cl)CC1,-61.5%
13,CC(OC(=O)Cc1n[nH]c(=O)c2ccccc12)C(=O)Nc1ccc(F)cc1Cl (centres unmarked),2.32%
14,CCOC(=O)C1=C(C)NC(=O)C(C(N)=O)C12CCCCC2 (centres unmarked),12.4%
15,CCC(C)(C)n1nnnc1C(c1cc2ccc(OC)cc2[nH]c1=O)N1CCc2ccccc2C1 (centres unmarked),-27.9%
16,Cc1ccc(C(C)C)c(O)c1,19.7%
17,Cc1ccc2c(CC(=O)Nc3cccc(S(=O)(=O)N4CCOCC4)c3)coc2c1,-51.4%
18,CC(=O)c1cccc(S(=O)(=O)N2CCC(n3nnc4cc(F)ccc43)CC2)c1,-63.7%
19,CCOC(=O)Cn1nc(C)c(NC(=O)COc2ccc(C)c(C)c2)c1C,12.2%
20,Cc1ccc(-c2ccc(S(=O)(=O)NCC3CCCO3)cc2)cc1 (centres unmarked),26.2%
